# In PubChem BioAssay (EPA / NIEHS):
# Records with an inconclusive call do not appear. Active and inactive are the calls of the source. Rule for the calls: active = hit-call score of the fitted dose curve at least 0.9, where 1 is the maximum; inconclusive = response in the unintended direction; inactive = score below 0.9.
# Biological target: bovine Estrogen Receptor (ER), ESR1 (gene 407238) (UniProt P49884)
# Experiment: NVS_NR_bER: NovaScreen (NVS) Nuclear Receptor Binding Assay for bovine Estrogen Receptor (ER) (AID 2283345);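 note: actives lower the bound radioligand count which means they displace the ER ligand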
# Protocol: NVS_NR_bER is a biochemical, single-readout assay that uses extracted gene-proteins from Bovine uterine membranes in a tissue-based cell-free assay. Measurements were taken 18 hours after chemical dosing in a 96-well plate.NVS_NR_bER is one of one assay component(s) measured or calculated from the NVS_NR_bER assay. It is designed to make measurements of radioligand binding, a form of binding reporter, as detected with scintillation counting signals by Lysate-based radiodetection technology.Data from the assay component NVS_NR_bER was analyzed into 1 assay endpoint. This assay endpoint, NVS_NR_bER, was analyzed in the positive analysis fitting direction relative to DMSO as the negative control and baseline of activity. Using a type of binding reporter, loss-of-signal activity can be used to understand changes in the binding as they relate to the gene ESR1. Furthermore, this assay endpoint can be referred to as a primary readout, because the performed assay has only produced 1 assay endpoint. To generalize the intended target to other relatable targets, this assay endpoint is annotated to the nuclear receptor intended target family, where the subfamily is steroidal.
# Binding assays used specific radioligands (tritiated, iodinated) with non-radioactive competitive displacement ligands in agonist or antagonist protocols (as indicated) and various reference compounds and inhibitors to titrate specific binding to receptors and transporters. Most enzyme assays (CYPs, kinases, phosphatases, proteases, HDACs) used recombinant protein and specific substrates (fluorescence mostly, some colorimetric and radioactive) and inhibitors, followed by a biochemical separation of substrate and product. All assays for the biochemical HTS were initially run in duplicate at a single concentration (10 uM for CYP450 assays and 25 uM for all others). […] Each assay was run with positive and negative controls, and concurrent controls on every plate. The follow-up (secondary) screen tested active chemical-pairs in concentration series, as well as a few additional assays not tested in the primary screen, some selected negative inactives, and several cases re-run in the concentration series for confirmatory purposes.
# bovine Estrogen Receptor (ER), ESR1 (gene 407238), sequence (P49884 whole entry, looked up): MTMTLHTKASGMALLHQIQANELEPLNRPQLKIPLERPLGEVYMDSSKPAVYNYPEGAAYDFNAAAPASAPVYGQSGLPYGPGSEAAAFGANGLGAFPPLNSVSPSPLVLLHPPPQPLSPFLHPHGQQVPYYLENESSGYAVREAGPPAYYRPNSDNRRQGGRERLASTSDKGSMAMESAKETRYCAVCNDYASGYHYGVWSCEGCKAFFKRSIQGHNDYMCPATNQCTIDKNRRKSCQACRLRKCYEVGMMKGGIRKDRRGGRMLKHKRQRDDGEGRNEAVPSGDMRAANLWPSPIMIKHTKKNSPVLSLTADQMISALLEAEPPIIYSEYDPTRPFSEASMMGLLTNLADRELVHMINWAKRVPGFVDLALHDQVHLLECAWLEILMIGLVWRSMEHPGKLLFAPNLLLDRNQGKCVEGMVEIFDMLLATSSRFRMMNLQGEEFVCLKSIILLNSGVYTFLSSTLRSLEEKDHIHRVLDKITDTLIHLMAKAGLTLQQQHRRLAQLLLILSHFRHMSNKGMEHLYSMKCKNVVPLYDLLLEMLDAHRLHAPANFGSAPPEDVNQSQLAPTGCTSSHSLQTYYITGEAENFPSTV
row,SMILES,outcome
1,CCCCC(CC)COC(=O)c1ccccc1C(=O)OCC(CC)CCCC (stereo unspecified),inactive
2,CCNc1nc(Cl)nc(NCC)n1,inactive
3,OC(c1ccc(Cl)cc1)(c1cncnc1)c1ccccc1Cl (stereo unspecified),inactive
4,CCCCOC(=O)c1ccccc1C(=O)OCCCC,inactive
5,COc1cnc(OC)n2nc(NS(=O)(=O)c3c(OCC(F)F)cccc3C(F)(F)F)nc12,inactive
6,C=CC1(C)OC(=O)N(c2cc(Cl)cc(Cl)c2)C1=O (stereo unspecified),inactive
7,C=CCC1=C(C)C(OC(=O)C2C(C=C(C)C)C2(C)C)CC1=O (stereo unspecified),inactive
8,COP(N)(=O)SC (stereo unspecified),inactive
9,CCCCNC(=O)OCC#CI,inactive
10,Cc1cc(Cl)ccc1OCC(=O)O,inactive
11,Cc1c(F)c(F)c(COC(=O)C2C(/C=C(\Cl)C(F)(F)F)C2(C)C)c(F)c1F (stereo unspecified),inactive
12,CCCN(CCC)c1c([N+](=O)[O-])cc(S(N)(=O)=O)cc1[N+](=O)[O-],inactive
13,COc1nc(C)nc(NC(=O)NS(=O)(=O)c2ccccc2Cl)n1,inactive
14,CO/C=C(/C(=O)OC)c1ccccc1Oc1cc(Oc2ccccc2C#N)ncn1,inactive
15,COc1ccc(C(c2ccc(OC)cc2)C(Cl)(Cl)Cl)cc1,inactive
16,N#Cc1cc(Br)c(O)c(Br)c1,inactive
